Reference: PubChem BioAssay AID504329 (Southern Research Specialized Biocontainment Screening …, 2011)
The whole screen tested about 340,000 compounds, of which about 1,000 (0.29%) were called active. Rule as the data show it: inconclusive = inhibition above about 27% without an active follow-up result; inactive = below that. The list is a sample of the results. Entries with a potency or affinity are not part of this list.

Test: H1N1 influenza NS1A inhibitors, functional cell based assay (AID 504329)
Details: percent inhibition, at 12.5 µM, stronger effect = higher value

Compound | inhibition
S=C(NCc1ccccc1)N1CCN(C2CCCCC2)CC1 | -12% (inactive)
C/C(=N\NC(=O)C1CCCN(S(=O)(=O)c2ccccc2)C1)c1cccnc1 (configuration not stated) | -20.5% (inactive)
S=C(Nc1ccccc1)N1CCN(C2CCCCC2)CC1 | 11.4% (inactive)
C/C(=N\NC(=O)C1CCCN(S(=O)(=O)c2ccccc2)C1)c1ccncc1 (configuration not stated) | -23.8% (inactive)
CC(=O)C1=C(O)C(=O)N(CCC(=O)O)C1c1ccccc1[N+](=O)[O-] (configuration not stated) | -13.3% (inactive)
Cc1ccc(Nc2ccc(S(=O)(=O)N3CCOCC3)cc2[N+](=O)[O-])c(C)c1 | 11.1% (inactive)
Cc1ccccc1Nc1ccc(S(=O)(=O)N2CCOCC2)cc1[N+](=O)[O-] | 12.2% (inactive)
COc1ccc(C(=O)NCCc2nnc3ccc(SCC(=O)Nc4ccccc4)nn23)cc1 | -20% (inactive)
Cc1ccc(OCC(=O)N2CCC(N3CC(C)CC(C)C3)CC2)cc1 (configuration not stated) | 17% (inactive)
O=C(O)COc1ccc(S(=O)(=O)NCCc2ccccc2)cc1 | -12% (inactive)
c1ccc(Nc2ccccn2)nc1 | -3.53% (inactive)
Oc1ccccc1Nc1ccccn1 | -5.39% (inactive)
O=C(O)c1ccccc1C(=O)c1ccc(F)c(F)c1 | 3.3% (inactive)
O=C(NCCCNC(=O)c1cccnc1)c1ccc(Cl)cc1 | -0.27% (inactive)
Cc1cccc(C)c1NC(=O)C(NC(=O)CN1C(=O)c2ccccc2C1=O)c1ccccc1 (configuration not stated) | -3.98% (inactive)
Cc1cc(Cl)ccc1OCC(=O)O | -1.09% (inactive)
C=C(CC)C(=O)c1ccc(OCC(=O)O)c(Cl)c1Cl | 0.79% (inactive)
O=C(COC(=O)COc1ccc(Cl)cc1Cl)NC1CC1 | 0.21% (inactive)
CN(CC(=O)Nc1ccccc1C(=O)NC1CC1)Cc1ccc(N(C)C)cc1 | 0.15% (inactive)
Nc1ccc(NC(=O)c2ccccc2)c2c1C(=O)c1ccccc1C2=O | 24.3% (inactive)
Nc1c(Br)cc(Br)c2c1C(=O)c1c(cccc1S(=O)(=O)O)C2=O | 5.84% (inactive)

Compound | inhibition
O=C(Nc1ccc2c(c1)C(=O)c1ccccc1-2)c1ccccc1 | -5.09% (inactive)
Cc1cc(C)c(NC(=O)COC(=O)c2cccc3c2C(=O)c2ccccc2C3=O)c(C)c1 | 3.94% (inactive)
CSc1cccc(NC(=O)CN(C)S(=O)(=O)c2ccc(C)cc2)c1 | -2.41% (inactive)
CCOc1ccc(NS(=O)(=O)c2ccc(C(=O)NCC(C)(C)N3CCOCC3)cc2)cc1 | -14.4% (inactive)
O=C(CCCC(=O)N/N=C\c1ccccn1)N/N=C\c1ccccn1 | -2.81% (inactive)
S=C(NCc1ccccc1)NCc1ccccn1 | 1.05% (inactive)
O=C(Cc1ccccc1)N/N=C/c1ccccn1 | -2.81% (inactive)
Cc1ccc(NC(=S)NCc2ccccn2)cc1 | -14.7% (inactive)
Cc1ccc2c(c1)oc(=O)n2CC(=O)c1ccccc1 | -20.6% (inactive)
CCOC(=O)CC1CCCCN1C(=O)c1ccc2nc(CCOC)oc2c1 (configuration not stated) | 1.79% (inactive)
CCN1CCN(Cc2nc3cc(NC(=O)COc4ccc([N+](=O)[O-])cc4)ccc3n2C)CC1 | 0.32% (inactive)
CC(=O)c1ccc(N(CC(=O)NCC2CCCO2)C(=O)CCC(=O)Nc2cc(C)on2)cc1 (configuration not stated) | -8.06% (inactive)
Cc1cccn2c(=O)c(C(=O)NC3CCCCC3)c(O)nc12 | 5.08% (inactive)
CCOC(=O)C1CCCN(C(=O)/C=C/c2ccc(Cl)cc2)C1 (configuration not stated) | -12.8% (inactive)
O=C(O)C1C2C=CC(C2)C1C(=O)Nc1ccc(Cl)c(Cl)c1 (configuration not stated) | 1.34% (inactive)
Oc1ccccc1C=NNC(=S)NN=Cc1ccccc1O | 16.5% (inactive)
COC(=O)c1cccc(/C=N/NC(N)=S)c1O | -14.3% (inactive)
NC(=S)N/N=C/c1ccccc1 | -0.87% (inactive)
NC(=S)N/N=C/c1cccc(/C=N/NC(N)=S)c1 | -0.05% (inactive)
Cc1ccc(NC(=O)c2cc(S(=O)(=O)N3CCCC3)cn2C)cc1 | 2.93% (inactive)
COc1cccc(S(=O)(=O)Nc2ccc(C(=O)N3CCN(C(=O)c4ccco4)CC3)cc2)c1 | 5.1% (inactive)

Compound | inhibition
COC(=O)C=CC(=NNc1ccccc1)c1ccccc1 | 3.06% (inactive)
Cc1nn(Cc2ccc(Cl)cc2)c(C)c1NC(=O)CCCn1nc(C)c([N+](=O)[O-])c1C | 10.9% (inactive)
O=C(O)c1ccc2cccnc2c1O | -0.15% (inactive)
Oc1c(CN2CCN(c3ccccc3)CC2)cc(Br)c2cccnc12 | 14.4% (inactive)
Oc1c(Br)cc(Br)c2cccnc12 | -9.24% (inactive)
O=C(c1ccc(Cl)cc1)C1CCCN(Cc2cccc3cccnc23)C1 (configuration not stated) | -0.71% (inactive)
CC(C(=O)NC1CCCCCC1)N(c1ccccc1)S(C)(=O)=O (configuration not stated) | 7.2% (inactive)
CC1(C)Cc2cccc(Oc3ccc(S(=O)(=O)N4CCCC4)cn3)c2O1 | 6.74% (inactive)
CC(C)(CNC(=O)C1CCCN1C(=O)c1cccs1)N1CCOCC1 (configuration not stated) | -1% (inactive)
O=C(c1cc(-c2ccc(Cl)cc2)n[nH]1)N1CCc2ccccc2C1 | -1.28% (inactive)
COc1ccccc1C(=O)NC(=O)COC(=O)c1cnc(C)cn1 | 1.58% (inactive)
CCc1cccc(CC)c1NC(=S)NCCc1ccc(O)c(O)c1 | 9.59% (inactive)
CCN1/C(=C/c2ccc3cc(C)ccc3[n+]2CC)Sc2ccccc21 | 21% (inactive)
CCN1C(=C(C#N)C#N)C=Cc2ccccc21 | -6.42% (inactive)
CCN1/C(=C/c2ccc3ccccc3[n+]2CCCS(=O)(=O)[O-])C=Cc2cc(C)ccc21 | 19.6% (inactive)
CCN1/C(=C/c2ccc3cc(C)ccc3[n+]2CC)Sc2cc(C)c(C)cc21 | 28.7% (inactive)
CCN1/C(=C/c2ccc3cc(C)ccc3[n+]2CC)Sc2ccc3sccc3c21 | -14% (inactive)
CCN1/C(=C\c2ccc3cc(C)ccc3[n+]2CC)Sc2cc(C)c(C)cc21 | 25.6% (inactive)
CC(=O)N(C)C(c1ccc(N(C)C)cc1)c1nnnn1-c1c(C)cccc1C (configuration not stated) | 3.51% (inactive)
CCCC(=O)Nc1nnc(S(=O)(=O)N(CC(C)C)c2ccccc2)s1 | -2.29% (inactive)
